HCV inh = qHTS Assay for Inhibitors of Hepatitis C Virus (HCV); Huh7.5.1 HCVcc-Cre infection, luciferase reporter, 44 h; AID 651820, 2012; Potency, µM (series often up to 41.8 µM), without a hit: top-dose activity change, negative = inhibition, usual class: inhibitors; 340,000 tested, 3.4% active; active = well fitted inhibition curve with a large enough effect; inconclusive = small, poorly fitted or top-dose-only effect, or another doubt; inactive = no such curve, though single readings can be large or run the other way; also: potency is read from the fitted curve at half-maximal effect
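Reporter virus HCVcc-Cre (~0.5 moi) infects cells exposed to compound; seeding density 1,000 cells/well with 4 h settling beforehand. Luminescence, 15 sec read, taken 44 h post-infection following a 15 min RT substrate incubation.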
Lassa entry inh = qHTS for Inhibitors of binding or entry into cells for Lassa Virus. Lassa virus pseudotype entry inhibition, cell reporter. Potency, µM (top dose mostly 37.9 µM), inactives show at the top dose activity change, negative = inhibition, hits mostly inhibitors. 300,000 tested, 1.2% active; calls by dose curve; tested in HEK293 cells; also: potency is read from the fitted curve at half-maximal effect; nearly all actives have a fitted effect of over 50% in size
HCMV inh = qHTS Assay for inhibitors of the human cytomegalovirus (HCMV) | HFF cells, HCMV-luciferase reporter, 72 h; active compounds read low | activity change, negative = inhibition, % at 57.5 µM | 410,000 tested, 4.5% active | AID 1259415, 2018; in the data active = activity change below about -60%; inconclusive = no clear call, values can overlap the other calls; inactive = above about -39%
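After 16 h attachment at 37C, HFF cells received test compound and HCMV-luciferase (1 PFU/cell); reporter luminescence read 72 h later, data normalized against buffer-only and known inhibitor Salinomycin.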
Vaccinia mCherry = qHTS for Stage-Specific Inhibitors of Vaccinia Orthopoxvirus: mCherry Reporter Primary qHTS; Vaccinia virus mCherry reporter infection, fluorescence; Potency, µM (top dose mostly 36.5 µM), for the others: at the top dose activity change, negative = inhibition, hits mostly inhibitors; 310,000 tested, 0.63% active; calls by dose curve; tested in A549 cells; also: potency is read from the fitted curve at half-maximal effect; nearly all actives have a fitted effect of over 35% in size
Vaccinia Venus = qHTS for Stage-Specific Inhibitors of Vaccinia Orthopoxvirus: Venus Reporter Primary qHTS; 330,000 tested, 0.46% active; AID 720580, 2013; Potency, µM (doses to about 36.5 µM), inactives show at the highest dose activity change, negative = inhibition, actives largely listed as inhibitors; Vaccinia virus Venus reporter expression, fluorescence; calls by dose curve; tested in A549 cells; also: potency is read from the fitted curve at half-maximal effect; nearly all actives have a fitted effect of over 30% in size
Marburg entry inh = qHTS for inhibitors of binding or entry into cells for Marburg Virus; Marburg virus pseudotyped entry inhibition, cell reporter; AID 540276, 2011; Potency, µM (highest dose often 37.8 µM), without a hit: top-dose activity change, negative = inhibition, most hits filed as inhibitors; 300,000 tested, 1.8% active; calls by dose curve; tested in HEK293 cells; also: potency is read from the fitted curve at half-maximal effect
* marks the source's active call; other numbers are inactive results; i = inactive; u = inconclusive; x = no result shown; + = active, no number; [ ] = another dose, or the depositor's remark. Sampled rows, rich in hits. Any-hit rate of the full collection: about 7.8%. % is scaled to controls: 0 for no effect and ±100 for the full control effect.

SMILES	HCV inh	Lassa entry inh	HCMV inh	Vaccinia mCherry	Vaccinia Venus	Marburg entry inh
c1ccc(CNc2ncnc3scc(-c4cccs4)c23)nc1	u	x	-84*	x	x	x
COC(=O)c1c(NC(=O)C(Cl)Cl)sc2c1C(C(=O)OC)CC2 (stereo not given)	u	x	-62*	x	x	x
Cc1cc(Br)ccc1OCCCCNC(C)(C)C	13µM*	-23%	-28	u	-23%	u
CCN(CC)S(=O)(=O)c1ccc(NC(=O)c2ccc(N(C)S(C)(=O)=O)cc2)cc1	4.5µM*	u	-67*	x	u	-53%
COCCCNC(=O)c1cc2n(n1)CCCN(Cc1ccc(C)cc1)C2=O	x	26%[46.1 µM]	4	i	1%	x
COc1cc(NC(=O)CN2c3ccccc3S(=O)(=O)c3ccccc32)cc(OC)c1	x	-18%[46.1 µM]	28	-5%	3%	x
Cc1ccc(CNC(=O)c2ccc(N3Cc4ccccc4Oc4ncccc43)s2)cc1	x	u	-4	-10%	-15%	-12%[46.1 µM]
C=CCc1ccccc1OCC(O)CN1CCN(CCN2C(=O)c3cccc4cccc(c34)C2=O)CC1 (stereo not given)	14µM*	u	-38	u	u	11µM*
Cc1ccccc1C(=O)NC1CCN(CC(=O)Nc2ccccc2)CC1	2%	x	-90*	x	x	x
O=C(NC1CCN(Cc2ccccc2)CC1)c1cccc(S(=O)(=O)Nc2ccc(F)cc2)c1	u	x	-77*	x	x	x
Cc1cc(NC(=O)c2cc(-c3cccnc3)nc3c(C)c(C)ccc23)no1	u	-15%	-64*	x	-7%	u
C[C@@H]1CCCCO[C@@H](CN(C)C(=O)Nc2ccc3c(c2)OCO3)[C@@H](C)CN([C@H](C)CO)C(=O)c2cc(NC(=O)Nc3ccc(C(F)(F)F)cc3)ccc2O1	x	x	-17	x	x	x
COc1ccc(C(=O)NN(C)c2nc(C(F)(F)F)nc3ccccc23)cc1	-3%	u	-99*	i	u	u
COc1ccccc1N1CCN(C(=O)C2CCN(S(=O)(=O)c3ccc(F)cc3)CC2)CC1	-1%	-4%	37	x	x	u
COc1cc(NC(=O)c2ccco2)c(C(=O)O)cc1OC	4%	-5%	-1	x	x	0%
CN(Cc1ccccc1)C(c1cc2ccccc2o1)c1nnnn1C(C)(C)C (stereo not given)	x	x	u	7%	-2%	x
C[C@]12CC[C@@H]3c4ccc(O)cc4C[C@@H](CCCCCCCCCS(=O)CCCC(F)(F)C(F)(F)F)[C@H]3[C@@H]1CC[C@@H]2O (stereo not given in full)	x	3.3µM*	x	x	x	u
Cc1ccc(NC(=O)CNc2cccc(S(=O)(=O)N3CCCCC3)c2)cc1F	u	-21%	-35	u	-19%	u
C#CCOc1ccc(-c2nnc(Nc3ccc(NC(C)=O)cc3)c3ccccc23)cc1	x	u	-20	-12%	3%	u
Cc1ccccc1Cn1cc(S(=O)(=O)CC(=O)Nc2nccs2)c2ccccc21	u	-28%	-76*	-28%	-23%	u
Cc1ccc(-n2c(C)cc(C(=O)COC(=O)C3=NNC(=O)CC3)c2C)cc1	6%	13%	-7	x	-17%	4%
O=C(COC(=O)COc1cccc(C(F)(F)F)c1)Nc1ccc(N2CCOCC2)cc1	10%	x	-27	x	x	x
Cc1[nH]c2ccccc2c1/C=C/c1nc2ccccc2c(=O)[nH]1	-24%	u	96	13µM*	u	u
O=C(NCCN1CCCC1)c1ccc(Cn2c(=S)[nH]c3cc4c(cc3c2=O)OCO4)cc1	u	15%	19	x	x	u
CCN(CC)S(=O)(=O)c1ccc(N/N=C/c2cc(OC)ccc2O)nc1	2.8µM*	u	-103*	2µM*	u	u
SMILES	HCV inh	Lassa entry inh	HCMV inh	Vaccinia mCherry	Vaccinia Venus	Marburg entry inh
CCOC(=O)c1c(NC(C)=O)c2c3c(sc2n1Cc1nc(-c2ccccc2Cl)oc1C)CCCC3	x	x	-20	-13%	-16%	-1%[46.1 µM]
CCOc1ccccc1NC(=O)COC(=O)c1cn(CC)c2nc(C)ccc2c1=O	x	-3%[46.1 µM]	-7	-7%	-12%	10%[46.1 µM]
Cc1ccc(C(=O)NC(NC(=O)c2ccc(C)cc2)c2cccc([N+](=O)[O-])c2)cc1	-3%	-17%	-60*	-8%	-4%	-24%
CCN1C(=O)/C(=C2\C=CC3=C(CCCC3)N2CC)SC1=S	x	x	x	x	x	-7%
Cc1ccc(NS(=O)(=O)c2cccc(C(=O)NC3CCN(Cc4ccccc4)CC3)c2)c(C)c1	14µM*	x	-40	x	x	x
CCOC(=O)c1c(-c2ccccc2)csc1NC(=O)c1cc(-c2ccc(F)cc2)on1	x	2%[46.1 µM]	8	-8%	12%	-13%[46.1 µM]
COc1ccc(C(=Cc2cc(OC)c(OC)cc2[N+](=O)[O-])C(=O)O)cc1	-20%	-3%	-99*	-16%	-9%	0%
Cc1ccc([N+](=O)[O-])c(OCCN2CCCCCC2)c1	-9%	-19%	-78*	x	x	u
O=C1C2=C(Nc3ccccc3SC2c2ccc(C(F)(F)F)cc2)c2ccccc21 (stereo not given)	x	u	-99*	u	u	u
Cc1ccc([C@H]2C[C@@H](O)[C@H](n3cc(COC(=O)c4ccccc4)nn3)CN2C(=O)C2CCCCC2)cc1	x	u	2	i	-25%	x
COc1ccc(Cc2nc3ccc(C(=O)N4CCN(C)C(C)C4)cc3o2)cc1OC (stereo not given)	u	u	-64*	u	-19%	u
FC(F)(F)c1cc(CO[C@H]2CCCN[C@H]2c2ccccc2)cc(C(F)(F)F)c1	x	x	x	x	x	14µM*
Cc1[nH]c2ccccc2c1C1(O)C(=O)N(Cc2ccccc2)c2ccc(Br)cc21 (stereo not given)	x	u	-102*	1%	-5%	u
CC(NC(=O)c1cccnc1)c1nnc2n1CCN(Cc1ccc(-c3ccccc3)cc1)CC2 (stereo not given)	x	x	x	-11%	-1%	x
O=C(CCCc1ccccc1)Nc1cccc(C(=O)O)c1	9%	u	41	i	0%	2.5µM*
CN1CCN(C(=O)c2ccc(S(=O)(=O)N(C)c3ccccc3)cc2)CC1	x	x	-19	-2%	0%	x
Cc1ccc(CN2CCN(CC(=O)Nc3ccc(C)c(C)c3)S2(=O)=O)cc1	x	1%[46.1 µM]	+	-8%	-12%	x
C=CCn1c(COc2ccccc2F)nnc1SCC(=O)Nc1cc2oc3ccccc3c2cc1OC	7.1µM*	u	-15	x	u	u
S=C(Nc1ccccc1)Nc1cccc(Br)c1	-5%	x	-33	x	x	x
COc1ccc(NS(=O)(=O)c2ccc3c(c2)Cc2ccccc2-3)cn1	2.8µM*	-9%	-14	-10%	-18%	-22%

Source: PubChem BioAssay (National Center for Advancing Translational Sciences (NCATS))
